Reference: PubChem BioAssay (NCI)
About 79,000 compounds went through this panel and 15% of them were active in at least one assay; those are over-represented in the sample as a whole. Calls of active or inactive are those of the source. Rule as the data show it: active = growth inhibition above about 70%; inactive = the rest.

Test: NCI Yeast Anticancer Drug Screen. Data for the sgs1 mgt1 strain (AID 161);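 also: 0% = growth of cultures given vehicle only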
Details: S. cerevisiae sgs1 mgt1 strain, at 50.0 µM, hits give high values
In short: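 Growth of a repair-deficient yeast mutant was monitored after compound treatment and expressed as inhibition relative to vehicle-treated cultures.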

Row | Structure (SMILES) | growth inhibition
1 | N#Cc1c(SCc2ccc(Cl)cc2)nsc1Nc1ccc(Cl)cc1 | 87.2% (active)
2 | CC(CO)(Nc1ccc([N+](=O)[O-])cc1[N+](=O)[O-])C(=O)O (stereo not given) | 98.1% (active)
3 | O=[N+]([O-])/C(C(Cl)=C(Cl)Cl)=C(/Nc1ccccc1)Sc1ccccc1 | 66.5% (inactive)
4 | CC(SCc1ccccc1)C(=O)O (stereo not given) | -35.9% (inactive)
5 | O=C1C2(Cl)C(Cl)=C(Cl)C1(Cl)C1(Cl)C(Cl)=C(Cl)C(=O)C21Cl (stereo not given) | 39.8% (inactive)
6 | O=C(CNC(=O)c1ccccc1)Oc1c(Cl)c(Cl)c(Cl)c(Cl)c1Cl | 90.8% (active)
7 | CN(C)c1nc(NNS(=O)(=O)c2ccc(N)cc2)nc(N(C)C)n1 | -5.75% (inactive)
8 | CC1(C(Cl)(Cl)Cl)C=CC(O)(C#CC2(O)C=CC(C)(C(Cl)(Cl)Cl)C=C2)C=C1 (stereo not given) | 98.3% (active)
9 | COCCN1C(=O)C2c3[nH]c4ccccc4c3C3CCC(C(C)(C)C)CC3C2C1=O (stereo not given) | 88.7% (active)
10 | Cc1nc(N)sc1N=Nc1cccc(Cl)c1Cl | 66.2% (inactive)
11 | ClC1=C(Cl)C2c3ccccc3C1c1ccccc12 | 95.7% (active)
12 | C=C/C=C/CC=C | 6.6% (inactive)
13 | C/C(=N\NC(=S)NCc1ccccc1)c1nccnc1C | 82.9% (active)
14 | COC(=O)c1cc(OC)c(OC)c(OC)c1 | -13.1% (inactive)
15 | Nc1nc2c(ccc3ccccc32)s1 | 67.5% (inactive)
16 | N=C(N)c1ccc(N=Nc2cc(/C=C/c3ccccc3)ccc2O)cc1 | 98.5% (active)
17 | O=C1NC(=O)N(c2ccc([N+](=O)[O-])cc2)C1=O | -2.95% (inactive)
18 | O=C(Nc1cc(Cl)cc(Cl)c1)OCCCl | 93.8% (active)
19 | Cc1[nH]nc(-c2ccon2)c1N=O | -1.75% (inactive)
20 | O=C(O)CCC(=O)c1ccc(C2CCCC2)c2ccccc12 | 68.3% (inactive)

Row | Structure (SMILES) | growth inhibition
21 | CC12CC(Br)(Br)C(=O)C3C1CCCC32 | 86.8% (active)
22 | O=[N+]([O-])c1ccc(NSc2ccccc2)cc1 | 90.2% (active)
23 | CCC1CCC(CC)C1=O (stereo not given) | 51.6% (inactive)
24 | Cc1cc(C(C)(CC(C)C)c2ccc(O)c(C)c2)ccc1O | 93.2% (active)
25 | N#CC1C(=O)SC2c3ccccc3C(=O)c3ccccc3C12 (stereo not given) | 38% (inactive)
26 | COc1ccc(C2C3=C(CCCC3=O)Oc3cc4c(cc32)OCO4)cc1 (stereo not given) | 97.3% (active)
27 | CCC(c1cccc(O)c1)C(CC)c1cccc(O)c1 (stereo not given) | 39.4% (inactive)
28 | CCCCCCCCCCCC1C(C#N)C(=O)NC(=O)C1C#N (stereo not given) | 64.7% (inactive)
29 | O=C(NNC(=O)c1cccc(C(=O)NNC(=O)c2ccc(Cl)c(Cl)c2)n1)c1ccc(Cl)c(Cl)c1 | 52.7% (inactive)
30 | CCOC(=O)CCC(NC(=O)c1ccc(NC(OC)c2nc3cc(C(F)(F)F)ccc3nc2-c2ccccc2)cc1)C(=O)OCC (stereo not given) | 93.8% (active)
31 | CCOC(=O)c1c(C)[nH]c(CO)c1C | 43.1% (inactive)
32 | S=C(NC(=S)Nc1ccc(Cl)cc1)Nc1ccc(Cl)cc1 | 72.1% (active)
33 | O=S(=O)(c1ccc(OCC(O)COc2ccc(S(=O)(=O)c3ccc(OCC4CO4)cc3)cc2)cc1)c1ccc(OCC2CO2)cc1 (stereo not given) | 63.1% (inactive)
34 | C=C(C)C(=O)OC1CC2=CC(CC3(C)OC3C3OC(=O)C(=C)C13)OC2=O (stereo not given) | 57.6% (inactive)
35 | c1ccc2c(c1)C[n+]1ccc3ccccc3c1-c1c3ccccc3cc[n+]1C2 | 69.8% (inactive)
36 | CCN(CC)CCOC(=O)Cc1cccc2c(=O)cc(-c3cccs3)oc12 | -16.4% (inactive)
37 | C=C1C(=O)OC2C/C(C)=C/CC/C(C)=C/CCC3(COC(C)=O)OC3CC12 (stereo not given) | 94.2% (active)
38 | CN1C=CC(C(O)(c2ccccc2)c2ccccc2)CC1 (stereo not given) | 10% (inactive)
39 | OCc1cccc2c1Oc1ccccc1S2 | -10.3% (inactive)
40 | COC(=O)c1[nH]c(=O)c(C#N)c(C(=O)OC)c1C(=O)c1ccc(Cl)c(Cl)c1 | 95.4% (active)
